# Bioassay records deposited in PubChem by National Center for Advancing Translational Sciences (NCATS).
# A selection: hits, their analogues and other compounds. The true share with any hit is near 8.3%.
# HCMV antiviral: qHTS Assay for inhibitors of the human cytomegalovirus (HCMV); HFF cells, HCMV-luciferase reporter, 72 h; stronger effect = lower value; activity change, negative = inhibition, % at 57.5 µM; 4.5% of 410,000 active; AID 1259415, 2018; in the data active = activity change below about -60%; inconclusive = no clear call, values can overlap the other calls; inactive = above about -39%
#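 Two compound doses tested in HFFs infected with HCMV-luciferase, MOI 1 PFU/cell, 72 h at 37C. Lysate luminescence read with OneGlo; data normalized against buffer-only and 10uM Salinomycin inhibitor controls.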
# FMDV inh: High Throughput Screening for Foot and Mouth Disease Virus Antivirals; Potency, µM (top dose mostly 57.9 µM), for the others: at the highest dose activity change, negative = inhibition, usual class: inhibitors; 1.2% of 410,000 active; FMDV antiviral cell-based qHTS; calls by dose curve; tested in HEK293T cells; note: read-out not given here; potency is the fitted concentration of half-maximal effect; nearly all actives have a fitted effect of over 45% in size
# Giardia FBPA inh: qHTS Assay for Inhibitors of Fructose-1,6-bisphosphate Aldolase from Giardia Lamblia. A8B2U2. 0.71% of 290,000 active. purified Giardia FBPA. Potency, µM (top dose mostly 59.6 µM), without a hit: top-dose activity, negative = inhibition, most hits filed as inhibitors; note: potency is the fitted concentration of half-maximal effect; nearly all actives have a fitted effect of over 55% in size
# Target sequence (A8B2U2 whole entry, looked up): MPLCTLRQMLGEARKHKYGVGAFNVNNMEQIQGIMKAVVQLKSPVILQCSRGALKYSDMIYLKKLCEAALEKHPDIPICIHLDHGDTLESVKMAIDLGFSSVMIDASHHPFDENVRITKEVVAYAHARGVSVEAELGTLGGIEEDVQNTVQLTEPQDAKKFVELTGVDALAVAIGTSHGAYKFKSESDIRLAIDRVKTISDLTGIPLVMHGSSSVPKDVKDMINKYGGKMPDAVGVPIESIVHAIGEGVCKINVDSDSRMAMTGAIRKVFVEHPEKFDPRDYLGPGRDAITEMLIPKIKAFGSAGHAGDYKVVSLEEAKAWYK
#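 40 nM FBPA preincubated 10 min at RT with compound (up to 57.5 uM final), then substrate plus GAPDH/TPI/NAD/arsenate coupling and diaphorase/resazurin added. Fluorescence read after 20 min at RT, 525/598 nm.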
# HCV inh: qHTS Assay for Inhibitors of Hepatitis C Virus (HCV). Potency, µM (series often up to 41.8 µM), for the others: at the top dose activity change, negative = inhibition, hits mostly inhibitors. Huh7.5.1 HCVcc-Cre infection, luciferase reporter, 44 h. 3.4% of 340,000 active; note: potency is the fitted concentration of half-maximal effect
#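 Cells seeded at 1,000/well and cultured 4 h, then compounds added followed by HCVcc-Cre virus (~0.5 moi). After 44 h further culture, luciferase substrate was added, plates held 15 min at room temperature, and luminescence read for 15 sec.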
# MARV entry inh: qHTS for inhibitors of binding or entry into cells for Marburg Virus; Marburg virus pseudotyped entry inhibition, cell reporter; Potency, µM (highest dose often 37.8 µM), inactives show top-dose activity change, negative = inhibition, usual class: inhibitors; 1.8% of 300,000 active; AID 540276, 2011; calls by dose curve; tested in HEK293 cells; note: potency is the fitted concentration of half-maximal effect
# LASV entry inh: qHTS for Inhibitors of binding or entry into cells for Lassa Virus; Lassa virus pseudotype entry inhibition, cell reporter; Potency, µM (highest dose often 37.9 µM), for inactives: at the highest dose activity change, negative = inhibition, usual class: inhibitors; 1.2% of 300,000 active; AID 540256, 2011; calls by dose curve; tested in HEK293 cells; note: potency is the fitted concentration of half-maximal effect; nearly all actives have a fitted effect of over 50% in size
# Starred values were filed as active, the others as inactive; u = inconclusive; x = not tested or not shown; [ ] = remark or other dose. Unless noted, calls come from the whole dose curve; as a rule, active = well fitted curve in the direction sought with a large enough effect; inconclusive = small, poorly fitted or top-dose-only effect, or another doubt; inactive = no such curve, though single readings can be large; an effect the other way counts as inactive or inconclusive. % is set by controls: 0 for no effect and ±100 for the full control effect.
SMILES,HCMV antiviral,FMDV inh,Giardia FBPA inh,HCV inh,MARV entry inh,LASV entry inh
CCc1ccc(CNC(=O)CN2C(=O)c3cccnc3Oc3ccc(Cl)cc32)cc1,0,-20%,x,x,x,-9%[46.1 µM]
Cc1ncc(CNC(=O)N(CCCl)N=O)c(N)n1,9,-17%,1%,2.8µM*,u,0%
CCn1ccc2cc(S(=O)(=O)N3CCCN(C(=O)Nc4ccc(C)cc4Cl)CC3)ccc21,-26,-2%,x,x,x,u
CCOC(=O)c1ccc(NC(=O)C(C)N(c2ccc(OCC)cc2)S(C)(=O)=O)cc1 (centres undefined),u,-24%,x,x,-7%[46.1 µM],8%[46.1 µM]
Cc1ccc(-c2nn(-c3cc(N4CCNCC4)ccc3[N+](=O)[O-])c(=O)c3ccccc23)cc1,-68*,-28%,-1%,u,u,u
COC(=O)c1cc(CNC(=O)c2ccc(S(=O)(=O)N(C)c3ccccc3)cc2)ccc1OC,-2,u,x,4µM*,-8%,-16%
CC1CCN(c2nnc(-c3cccs3)c3ccccc23)CC1,-66*,0%,-3%,u,0%,x
Cc1ccc(-n2ncc3c(N4CCCC4)ncnc32)c(C)c1,74,-22%,-24%,6%,8%,1%
COc1ccc(Cl)cc1C(=O)Nc1ccccc1N1CCN(C)CC1,2,0%,2%,u,u,-22%
CCN1CCN(Cc2cc3c(cc2[N+](=O)[O-])OCO3)CC1,-19,-12%,u,19%,x,x
O=C(CSc1nnc(CNC(=O)c2ccccc2F)n1-c1ccccc1)Nc1ccccc1F,-5,3%,x,x,u,-12%[46.1 µM]
O=C(c1ccc2c(c1)N(Cc1cccc(Cl)c1)C(=O)c1ccccc1S2=O)N1CCN(c2cccc(C(F)(F)F)c2)CC1 (centres undefined),u,-15%,x,x,x,-28%[46.1 µM]
Clc1ccc(OCCSc2ncccn2)c(Br)c1,93,-13%,5%,11µM*,u,-25%
CCOP(=O)(Nc1ccc2c(c1)C(=NNC(N)=S)c1ccccc1-2)OCC,30,35µM*,x,11µM*,u,-20%
Oc1ccc(/C=C/c2ccc3cccc(O)c3n2)cc1Br,43,27%,10%,u,x,x
Cn1cnc([N+](=O)[O-])c1Sc1ncn[nH]1,-7,-24%,-18%,6%,x,x
CCCNC(=O)N1CCC(c2nc3ccccc3s2)CC1,-75*,-7%,-10%,u,x,x
CC1CCC2(CC1)NC(=O)N(CC(=O)Nc1cccc(S(=O)(=O)N3CCOCC3)c1)C2=O (centres undefined),0,-7%,0%,-17%,x,x
COc1cccc(-c2nc3cc4c(cc3cc2CN(C(=O)c2csc(C)n2)C2CC2)CCC4)c1OC,x,14µM*,x,x,x,x
CN(C(=O)CSc1nnc(-c2ccc(F)cc2)c2ccccc12)C1CCS(=O)(=O)C1 (centres undefined),u,u,0%,-19%,5µM*,0%
C/C(=N\NC(=O)C1COc2ccccc2O1)c1cccs1 (centres undefined),-60*,x,1%,-2%,5%,12%
O=C(NCCc1ccccc1)c1ccc2c(c1)nc1n2CCOC1,26,-56%,x,x,x,3%[46.1 µM]
CC(=O)c1c(C)n(-c2cccc(C)c2)c2ccc(OC(=O)COc3ccccc3)cc12,-63*,0%,x,x,-17%[46.1 µM],-13%[46.1 µM]
Cc1ccc(S(=O)(=O)N(CC(=O)N2CCCCCC2)c2ccccc2)cc1,-5,64%,4%,10%,26%,6.5µM*
O=C(NCCN1Cc2ccccc2OC(c2ccsc2)C1)c1ccc2[nH]ccc2c1 (centres undefined),x,1%,x,x,x,x
SMILES,HCMV antiviral,FMDV inh,Giardia FBPA inh,HCV inh,MARV entry inh,LASV entry inh
CN1CCc2cc(O)cc3c2[C@H]1Cc1ccc(O)c(O)c1-3,u,-8%,x,27%,u,u
Cn1c(-c2ccncc2)nc2ccccc21,7,-9%,11%,6%,x,x
CSCCC(NC(=O)c1ccccc1Br)C(=O)NCc1ccc(F)cc1 (centres undefined),-63*,-11%,5%,5%,x,x
Cc1cccc(S(=O)(=O)Nc2cccc(-c3cn4ccsc4n3)c2)c1,-20,-22%,8%,u,u,u
COC(=O)Nc1nc(-c2ccccc2)c(C(=O)c2ccccc2)s1,u,-15%,-4%,u,u,3.2µM*
CC(OC(=O)C1CC(=O)N(Cc2ccco2)C1)C(=O)Nc1ccccc1[N+](=O)[O-] (centres undefined),6,-10%,x,2%,23%,14%
CCn1nc(-c2ccccc2)c(-c2ccccc2)c(C(=O)OCCOC)c1=O,48,-18%,x,x,8%[46.1 µM],-1%[46.1 µM]
O=C(CN(Cc1cccs1)C(=O)CSc1nnc(COc2ccccc2)o1)NC1CCCCC1,3,40µM*,3%,-10%,u,u
C=CCn1c(Cc2ccccc2)nc2c(cnn2-c2ccccc2)c1=O,u,28µM*,13%,u,u,u
Cc1ccc(NC(=O)CN2CCCC2c2cccs2)cc1S(=O)(=O)N1CCCCC1 (centres undefined),-63*,u,x,7.9µM*,x,x
Cc1ccc(S(=O)(=O)Nc2cc(Cl)c(O)cc2C)cc1,-70*,-28%,-3%,u,u,-12%
CN1C(=O)N(CC(=O)Nc2cccc(S(=O)(=O)N(C)c3ccccc3)c2)C(=O)C12CCCCC2,-19,u,x,4µM*,u,u
CCCC1CC(C)(/C(C)=N\NC(N)=S)OC1=O (centres undefined),-11,25%,-19%,7%,-23%[46.1 µM],-16%[46.1 µM]
CCOC(=O)C(=Cc1cc(=O)c(OC)co1)C(=O)OCC,-84*,8.9µM*,-2%,10µM*,u,u
COC(=O)c1nnc(SC)nc1C(=O)OC,x,x,-4%,x,-5%[14.2 µM],x
NC(N)=N/N=C/c1ccccc1,6,4%,2%,7%,-3%,u
C=CC1=C(C(=O)O)N2C(=O)C(NC(=O)Cc3ccccc3)C2SC1 (centres undefined),-9,x,16µM*,9%,6%,7%
CCOCCCNc1nc(C(F)(F)F)nc2c1nnn2Cc1ccccc1Cl,u,u,-1%,11µM*,x,x
CC1(C)CC(=O)C2=C(C1)N=C1c3ccccc3C(=O)C1C2c1ccc(Cl)cc1 (centres undefined),-71*,u,-18%,13µM*,u,u
Cc1ccc(-n2ncc3c(N4CCCCCC4)ncnc32)cc1C,-98*,56µM*,x,x,x,22%[46.1 µM]
